In PubChem BioAssay AID1851 (National Center for Advancing Translational Sciences (NCATS), 2009):
Several values for one entry are separate records, joined by “and”; a condition that tells them apart may be missing. Equal entries are not always repeated. Hit rate of the full screen: of about 16,000 compounds, about 5,100 (32%) were called active. About 25% were inconclusive and are not listed. The call rests on the fitted dose curve; in most records, active means well fitted curve in the direction sought with a large enough effect; inconclusive means small, poorly fitted or top-dose-only effect, or effect the other way; inactive means no such curve, though single readings can be large or run the other way. This is one part of the list.

target: Cytochrome P450 3A4 (Homo sapiens) (UniProt P08684); assay: Cytochrome panel assay with activity outcomes; details: recombinant CYP, pro-luciferin dealkylation, luminescence, p450-cyp3a4; series mostly up to 57.1 µM
On the % scale 0 is the no-effect control and ±100 the full control effect.

Chain of Cytochrome P450 3A4 (Homo sapiens) (P08684 whole entry, looked up): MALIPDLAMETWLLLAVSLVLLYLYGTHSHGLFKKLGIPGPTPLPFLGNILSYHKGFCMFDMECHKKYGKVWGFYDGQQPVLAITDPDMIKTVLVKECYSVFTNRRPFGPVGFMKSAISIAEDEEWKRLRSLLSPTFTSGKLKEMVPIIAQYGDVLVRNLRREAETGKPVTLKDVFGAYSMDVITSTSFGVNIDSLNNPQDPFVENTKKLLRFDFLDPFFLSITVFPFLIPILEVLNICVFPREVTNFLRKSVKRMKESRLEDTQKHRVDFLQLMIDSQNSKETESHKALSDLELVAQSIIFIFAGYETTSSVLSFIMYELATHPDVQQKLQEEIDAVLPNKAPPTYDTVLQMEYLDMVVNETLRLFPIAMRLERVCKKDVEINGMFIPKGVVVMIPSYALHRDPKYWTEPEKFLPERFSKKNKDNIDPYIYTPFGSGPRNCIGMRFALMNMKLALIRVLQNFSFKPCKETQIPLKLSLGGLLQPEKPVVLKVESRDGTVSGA

AC50, active:
CN1CCN(c2nc(-c3cccc(C#N)c3)nc3ccccc23)CC1 15.8 µM
CCC(=O)Nc1ccc(NC(=O)CSc2nnnn2-c2cccnc2)cc1C 3.55 µM
C=CCNc1cnn(-c2ccc(C)cc2)c(=O)c1Cl 4.47 µM
CN(C)c1ncc2nc(CCc3ccccc3)c(=O)n(CCc3ccccc3)c2n1 6.31 µM
O=C(CSc1nnc(COc2ccccc2)n1-c1ccccc1)c1ccccc1 14.1 µM
CCCCC#Cc1ccccc1CC(=O)Nc1ccccc1 1 µM
COc1ccc(OCCNS(=O)(=O)c2ccc3oc4ccccc4c3c2)cc1 7.08 µM
Cn1c(SCC(=O)Nc2ccccc2)nc(O)cc1=O 3.55 µM
CC(C)c1ccc(Cn2ccc3c4c(N)nc(NC5CC5)nc4ccc32)cc1 6.31 µM
CCCCOC(=O)c1cc2c(cn1)[nH]c1ccccc12 25.1 µM
Cc1ccc(N(CCC#N)C(=O)CSc2ccc3c(c2)OCCO3)cc1 15.8 µM
CCCNC(=O)OC[C@@H]1O[C@H](CCO/N=C\[C@@H](C)[C@H](OCc2ccccc2)C(C)C)C=C[C@@H]1Oc1ccc(OC)cc1 3.98 µM
CCC/C=C(\CCC)C(NC(=O)OCC(C)C)c1ccc(C(=O)OC)cc1 (centres undefined) 12.6 µM
Cn1cc(-c2nnc(-c3ccccc3)o2)c2ccccc21 14.1 µM
COc1ccccc1CNc1ncncc1-c1cccc(NS(C)(=O)=O)c1 0.251 µM
Cc1ccc(NC2=NC(c3ccccc3)n3c(nc(C)cc3=O)N2)c(C)c1 (centres undefined) 14.1 µM
O=C(CN1CCCCC1)Nc1nnc(-c2ccc([N+](=O)[O-])cc2)s1 7.94 µM
CC(C)c1cccc2cc3c(nc12)-c1cccc(=O)n1C3 15.8 µM
Cc1cccc(CNc2ncnc3ccc(-c4ccc5c(c4)OCO5)cc23)c1 2 µM
COc1cccc2c1[C@@H]1CN(CCCCn3c(=O)[nH]c4c(sc5ncc(-c6ccccc6)nc54)c3=O)C[C@H]1CO2 15.8 µM
Cn1cc(-c2nc3cnc(N4CCNCC4)nc3n(CCc3ccccc3)c2=O)c2ccccc21 12.6 µM
Cc1c(C)n(C)c2ccc(C(=O)Nc3cccc4ccccc34)cc12 14.1 µM
COc1ccc(CONS(=O)(=O)c2ccc(NC(C)=O)cc2)cc1Cl 3.16 µM
O=S(=O)(c1cccc2c(Cl)cccc12)N1CCCNCC1 5.01 µM and 3.98 µM
COc1ccc(C(=O)c2ccc(OC)c(OC)c2)cc1OC 15.8 µM
O=C(COc1ccc2ccccc2c1)N1CCN(C(=O)c2cccnc2)CC1 8.91 µM
N#C[C@H](Cc1ccc(O)cc1)c1ccc(O)cc1 12.6 µM
COc1ncc2nc(-c3cccs3)c(=O)n(CCc3ccccc3)c2n1 10 µM
O=C(Cc1ccccc1)NC(NCCc1ccccc1)C(Cl)(Cl)Cl (centres undefined) 14.1 µM
CC(C)Cn1cnc2c(SCc3ccc(Cl)cc3Cl)nc(N)nc21 3.98 µM
COc1cc(Cl)c(CC(=O)c2c[nH]c3ccccc23)cc1OC 2.51 µM
O=C(NCC1COc2ccccc2O1)C1CCN(S(=O)(=O)c2cccc3nsnc23)CC1 (centres undefined) 20 µM
Cn1c(=O)cc(SCC(=O)NCCN2CCN(c3ccccc3F)CC2)c2cc(Cl)ccc21 14.1 µM
O=C(NCCc1c[nH]c2ccccc12)[C@@H]1C[C@H]1[C@@H](NP(=O)(c1ccccc1)c1ccccc1)c1ccccc1 1.26 µM
O=S(=O)(NC1CCN(Cc2ccccc2)CC1)c1cccc2cccnc12 15.8 µM
CN(C)c1ccc(-c2cncnc2Nc2ccc(F)cc2)cc1 0.794 µM
O=S(=O)(Nc1nc(-c2sccc2Cl)cs1)c1cc(Cl)ccc1Cl 7.94 µM
COc1ccccc1CNc1ccnc(-c2ccc3c(c2)OCO3)n1 1.58 µM
COc1ccccc1-c1ccc2ncnc(N3CCN(C)CC3)c2c1 3.16 µM
Cc1ccccc1-c1nc(N2CCOCC2)c2ccccc2n1 15.8 µM
Cc1ccc(S(=O)(=O)N2CCCC(C(=O)NCCCN3CCCCC3C)C2)cc1 (centres undefined) 14.1 µM
Cc1[nH]c2ccccc2c1CCNC(=O)c1ccc2c(c1[N+](=O)[O-])C(=O)c1ccccc1C2=O 8.91 µM
C#CCCCO/N=C1/C[C@@H](O)[C@@H](O)[C@@H]2[C@H]3C(=O)N(c4ccc(F)cc4F)C(=O)[C@@H]3CC[C@@H]12 3.16 µM
O=C(CSc1nnc(-c2ccc(Cl)cc2Cl)n1C1CCCCC1)NC1CCS(=O)(=O)C1 (centres undefined) 10 µM
CCCCN(C)CCCNC(=O)CS(=O)Cc1nc(-c2ccc(OC)c(OC)c2)oc1C (centres undefined) 14.1 µM
COc1ccc(Cc2nnc(NC(=O)CSc3ccc(C)cc3)s2)cc1OC 8.91 µM

AC50, inactive:
CCCCCN1CC(O)=C(c2nc(-c3ccc(Cl)cc3)cs2)C1=N
O=C(O)c1cccnc1SCC(=O)N1CCCCCC1
CN(C(=O)Cn1nnc(-c2cccc(C(F)(F)F)c2)n1)C1CCCCC1
O=C(O)Cc1sc(-c2ccc(Cl)cc2)nc1-c1ccccc1
CCNc1ncc2ncc(=O)n(C[C@H]3CCCO3)c2n1
Cc1ccc(-c2nc3ncccn3c2NC(=O)C2CC2)cc1
Cc1cccc(C(=O)Nc2nnc(-c3ccc(C(C)(C)C)cc3)s2)c1
CCn1c(SC)nnc1C1CCN(S(=O)(=O)c2ccc(OC)cc2)CC1
O=c1[nH]c2cc(Cl)ccc2c(O)c1-c1cccc(Oc2ccccc2)c1
Cn1ncc([N+](=O)[O-])c1C(=O)Nc1ccc2c(c1)OCCO2
CC(=O)N/N=C/c1cc([N+](=O)[O-])ccc1OCCOc1ccccc1
CCS(=O)(=O)c1ccc(O)c(NC(=O)Nc2ccccc2)c1
O=c1c(-c2cc(F)cc(F)c2)nc2cncnc2n1-c1ccccc1
Cc1nc2nc[nH]n2c(=O)c1NC(=O)CC12CC3CC(CC(C3)C1)C2
CC(=O)c1c(N=CN(C)C)nc(C)nc1-c1ccccc1
CCCS(=O)(=O)N1CCN(CC2CC=CCC2)CC1 (centres undefined)
O=C(N/N=C/c1cccnc1)c1ccc([N+](=O)[O-])cc1
Cn1c(=O)c(-c2ccccc2)nc2cnc(N3CCNCC3)nc21
CC(C)Oc1ccc(C(=O)Nc2ccc(NC(=O)c3ccco3)c(Cl)c2)cc1
CCN1CCN(c2nc(C)c3c(n2)CCCC3=O)CC1
COC(=O)Cc1c(C)nc2nc(NCc3ccccc3OC)[nH]n2c1=O
COc1ccc(OC)c(NC(=O)CC(Cc2ccccc2OC)C(=O)O)c1 (centres undefined)
N[C@@H](CO)C(=O)O
CC1CCCN(CC(O)COCC2COc3ccccc3O2)C1 (centres undefined)
CCCCc1cc2ccccc2c(OCCN(C)C)n1
CCOC(=O)c1[nH]c(C(=O)O)c(CCC(=O)OC)c1C
CCOc1ccc(-c2nnc3ccc(SC)nn23)cc1

activity, negative = inhibition, inactive:
Cc1cc(C)c(-c2cc([C@H](C)O/N=C3/[C@H]4OC4[C@@H](O)[C@H]4[C@H]3CCn3c(=O)n(-c5ccccc5)c(=O)n34)on2)c(C)c1 (some centres undefined) -41% [at 11.4 µM]
CO[C@@H]1COC(=O)[C@H]2CCCN2C(=O)[C@@H](C)COC(=O)CCC[C@H]1C -20.2% [at 11.4 µM]
CC1CCN(CC[S-])CC1.O.O.[Cl][Pt] -1.49% [at 11.4 µM]
CCN1CCN(c2nc(-c3ccccn3)nc3ccccc23)CC1 9.59% [at 2.29 µM]
Nc1ccc(N=Nc2ccc(-c3ccc(O)cc3)cc2)c2ccc(S(=O)(=O)O)cc12 -11.1% [at 11.4 µM]
OCCN(CO)CO -1.86% [at 11.4 µM]
CCN(CCCc1ccccc1)CCCc1ccccc1 -5.25% [at 25.6 µM]
Cc1ccc(S(=O)(=O)Nc2ccccc2C(=O)c2ccc(C)c(C)c2)cc1 -2.65% [at 11.4 µM]
O=C(Nc1c[nH]c(=O)[nH]c1=O)Oc1ccccc1 -22.1% [at 11.4 µM]
COc1cc(OC)cc(C(=O)Nc2ccccc2C(=O)N2CCCC2)c1 -8.41% [at 2.29 µM]
CC(C)CO/N=C1/[C@H]2O[C@@H]2[C@@H](O)[C@H]2[C@H]1CCn1c(=O)n(-c3ccccc3)c(=O)n12 -14% [at 11.4 µM]
CCCCC1CCC(c2nc(-c3ccccn3)no2)CC1 (centres undefined) 5.4% [at 2.29 µM]
CC(C)=CCC/C(C)=C/CO/N=C1/C[C@@H](O)[C@@H](O)[C@@H]2[C@@H]3C(=O)N(C(C)(C)C)C(=O)[C@H]3CC[C@H]12 -7.78% [at 11.4 µM]
CS(=O)(=O)c1ccc([C@H](O)[C@H](CO)NC(=O)C(Cl)Cl)cc1 -5.21% [at 25.6 µM]
COc1ccc(S(N)(=O)=O)cc1C(=O)NCCCN1CCN(c2ccc(C)cc2)CC1 1.35% [at 2.29 µM]
CC(=O)OC[C@H]1O[C@@H](O/N=C2/[C@H]3O[C@@H]3[C@@H](O)[C@H]3[C@H]2CCn2c(=O)n(-c4ccccc4)c(=O)n23)[C@H](OC(C)=O)[C@@H](OC(C)=O)[C@@H]1OC(C)=O -17.4% [at 11.4 µM]
CCCCC(=O)Nc1ccc(C)c(O)c1 9.17% [at 2.29 µM]
O=C(O)c1ccc(C(=O)c2ccccc2)c(C(=O)O)c1 -42.2% [at 11.4 µM]
CCOc1cc(/C=C2\CCC/C(=C\c3cc(Cl)c(O)c(OCC)c3)C2=O)cc(Cl)c1O -14.8% [at 2.29 µM]
CCN(CC)C(=O)N1CCN(C)CC1 -0.999% [at 25.6 µM]
COc1ccc(Nc2ncc(C(=O)N3CCN(Cc4ccccc4)CC3)c3ccccc23)cc1 -29.5% [at 2.29 µM]
